These sequences were tested against CHRM2 (assay: pooled miR-30 sensor sort-seq; sequence = guide strand). Conditions: shRNA.
Also: reference of the scale not given here.

Sequence | sensor-assay potency score (higher = more potent)
TTCATCTCCATTCTGACCTGAA | 0.399
TAAAAAGTAATTGTTGACGGTC | 0.0384
TTAGTCATCTTCACAATCTTGC | 0.87
ATAAGGACTTGTAAGAGCCAGG | -0.765
TTTGTGACACAGAAGTACCTGT | 0.495
TTCATAACTGAGGCATTGCTGA | -0.852
TATTAGAGGCAACAGCACTGAC | -0.688
TTAAAGGTCTTCTTGAAGGTGG | 0.265
TTTCATCTCCATTCTGACCTGA | 0.602
TTTTGTGACACAGAAGTACCTG | 0.758
TTAGAGTTCTCATCTTTGGAAT | -1.06
TACATGAGTCACTTTTTGGGGT | -0.152
TAGAAGGCTGCAATAGCCGTAC | -0.0525
TTAATGAGCACCATGACATTGT | -0.0449

From the OligoGym collection
